HT1080NT lethal = qHTS for induction of synthetic lethality in tumor cells producing 2HG: qHTS for the HT-1080-NT fibrosarcoma cell line; hit rate 1.6% among 360,000; Potency, µM (highest dose often 46.1 µM), inactives show at the highest dose activity, negative = less viability, hits mostly cytotoxic; HT-1080-NT fibrosarcoma viability, CellTiter-Glo ATP luminescence, 48 h;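 further: NT is the 2HG producing partner of a matched IDH1 knockdown line; potency means the concentration at half of the fitted maximal effect; 0% = DMSO-treated cells and -100% = media-only wells without cells; nearly all actives have a fitted effect of over 55% in size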
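Compounds were tested in concentration-response format on HT-1080-NT cells for 48 hours at 37 degrees C. Cell viability came from CellTiter-Glo luminescence; curves were classified by r2, response magnitude and activity.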
TDP1 cell CPT = qHTS for Inhibitors of human tyrosyl-DNA phosphodiesterase 1 (TDP1): qHTS in cells in presence of CPT | Potency, µM (top dose mostly 46.2 µM), for inactives: at the top dose activity change, negative = growth inhibition, most hits filed as inhibitors | hit rate 12% among 420,000 | chicken DT40 Tdp1-/-;hTDP1 cells + 20 nM CPT, ATP luminescence, 48 h | AID 686979, 2013; further: potency means the concentration at half of the fitted maximal effect; nearly all actives have a fitted effect of over 55% in size
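Cell growth measured by CellTiter-Glo luminescence after a minimum 48 h, 37 C compound exposure with 20 nM CPT in Tdp1-knockout DT40 cells stably expressing hTDP1, seeded 400/well; qHTS titration format.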
HT1080 IDH1KD tx = qHTS for induction of synthetic lethality in tumor cells producing 2HG: qHTS for the HT-1080-IDH1KD cell line; Potency, µM (titrated, usually from 46.1 µM), for inactives: top-dose activity, negative = toxicity, most hits filed as cytotoxic; AID 686971, 2013; hit rate 2% among 360,000; HT-1080 IDH1 knockdown viability, ATP luminescence, 48 h;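 further: potency means the concentration at half of the fitted maximal effect; 0% = DMSO wells and -100% = cell-free medium wells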
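CellTiter-Glo luminescence after 48 h compound exposure at 37 degrees C of IDH1-knockdown HT-1080 cells in 5% FBS RPMI. %Activity scaled between DMSO wells and cell-free media wells, with curves fitted and assigned curve classes.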
IL1B secr inh = qHTS for Inhibitors of Inflammasome Signaling: IL-1-beta AlphaLISA Primary Screen; THP-1 LPS/ATP IL-1B secretion, AlphaLISA, 16 h; active compounds read low; hit rate 4.7% among 360,000; activity change, % at 57.5 µM; AID 743279, 2014; in the data active means activity change below about -50%; inconclusive means mostly about -30% to -49%
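Secreted IL-1B measured by AlphaLISA bead assay after 16 h compound exposure of THP-1 cells; compounds (final up to 57.5 uM) added 1 h before LPS (250 ng/mL) and ATP (1.25 mM) stimulation; lower signal means less secretion.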
TDP1 cell noCPT = qHTS for Inhibitors of human tyrosyl-DNA phosphodiesterase 1 (TDP1): qHTS in cells in absence of CPT. Potency, µM (top dose mostly 46.2 µM), for the others: at the highest dose activity change, negative = growth inhibition, most hits filed as inhibitors. hit rate 15% among 420,000. DT40 Tdp1-/- hTDP1 cells, no CPT, ATP luminescence, 48 h; further: potency means the concentration at half of the fitted maximal effect; nearly all actives have a fitted effect of over 55% in size
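Compound effects on proliferation are scored in DT40 Tdp1-/-;hTDP1 cells in the absence of CPT. ATP levels (CellTiter-Glo luminescence) are recorded after a ≥48 hr, 37 °C incubation.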
The depositor's hits bear a star; i = inactive; ? = inconclusive; nt = no result given; + = active, no number; [ ] = dose if it differs, or a comment. An excerpt weighted towards active compounds, which were near 19% of everything screened. Unless noted, the call rests on the fitted dose curve; in most records, active means well fitted curve in the direction sought with a large enough effect; inconclusive means small, poorly fitted or top-dose-only effect, or another doubt; inactive means no such curve, though single readings can be large; an effect the other way counts as inactive or inconclusive. Unless noted, on the % scale 0 is the no-effect control and ±100 the full control effect.

SMILES	HT1080NT lethal	TDP1 cell CPT	HT1080 IDH1KD tx	IL1B secr inh	TDP1 cell noCPT
CCCCCCn1ccc(=N)cc1	-13%	0.21µM*	-15%	-12	0.21µM*
COc1cc(SC)ccc1C(=O)Nc1c(C)cccc1C	5%	?	11%	21	13µM*
Cc1cc(O)c(C(C)C)cc1N=Cc1ccccc1O	1%	3.7µM*	-2%	-10	4.6µM*
Cc1cccc(NC(=O)CCCn2c(C)c3cnn(-c4ccccc4)c(=O)c3c2C)c1C	nt	21µM*	nt	nt	?
COc1ccc(-c2cc(C(F)(F)F)nc(SCC(=O)N(C)Cc3cnn(C)c3C)n2)cc1OC	13%	16µM*	15%	-4	16µM*
COc1ccccc1C(=O)Nc1ccnn1C1CCN(CCCc2ccccc2)CC1	-12%	?	-5%	-2	?
CCOC(=O)c1c(C)[nH]c(C)c1S(=O)(=O)NCC(=O)Nc1cccc(Cl)c1	nt	?	nt	nt	-15%
C[C@@H]1C=C[C@](Cc2ccccc2)(C(=O)NCC2CC2)N1C(=O)c1ccccc1	0%	18µM*	22%	8	9.2µM*
Cc1cc2oc(C(=O)Nc3ccc(S(N)(=O)=O)cc3)cc(=O)c2cc1C	nt	2%	nt	nt	-23%
O=C(Nc1ccc(Br)cc1)Nc1cnccn1	-1%	?	0%	-1	?
Cc1cccc(-c2nnc(SCC#N)n2Cc2ccccc2)c1	-8%	-2%	-7%	0	3%
O=C(O)c1ccccc1-c1ccc(C(F)(F)F)cc1	nt	3%	nt	nt	-9%
COCCn1c(=O)c(-c2ccc(OC)cc2)nc2cnc(Oc3ccccc3)nc21	nt	5%	nt	nt	-15%
CCSc1nc2sc3c(c2c(=O)n1-c1ccc(OC)cc1)CCN(C)C3	11%	?	-8%	-17	16µM*
CCC(CO)Nc1ccn2nc(-c3cccc(Cl)c3)cc2n1 (centres undefined)	-19%	23µM*	-3%	-4	23µM*
Cc1ccc2c(c1)c1c(n2CC(O)CNC2CCCC2)CCCC1 (centres undefined)	?	?	-14%	-90*	?
Cc1oc(-c2ccc(Cl)cc2)nc1CN1CCC(C(=O)N2CCN(Cc3ccccc3)CC2)CC1	?	?	?	-60*	?
Cn1c(=O)c2c(SCC(=O)NCc3ccco3)nc(CC(C)(C)C)nc2n(C)c1=O	-5%	?	-1%	24	18µM*
Cc1ccc(CNC(=O)COC(=O)c2cc(=O)[nH]c3ccccc23)cc1	5%	4%	3%	6	22%
CCCCN(C(C)=O)c1c(CC)nc2ccc(C(=O)NCCOc3ccc(OC)cc3)cn12	-11%	?	-17%	-5	13µM*
CCC1c2ccc(C)n2CCN1C(=O)Nc1ccccc1C(=O)OC (centres undefined)	9%	?	5%	-7	?
COC1=CC(=O)C=C(OC)C1=O	18µM*	0.65µM*	?	-107*	0.82µM*
COc1cccc(C(=O)c2sc(Nc3ccc(C)cc3C)c(S(=O)(=O)c3ccccc3)c2N)c1	nt	-10%	nt	nt	-30%
CC(SC1=NCCS1)C(=O)Nc1nnc(-c2ccc(F)cc2)s1 (centres undefined)	-3%	-9%	10%	-53*	-22%
Nc1ncnc(Nc2ccccn2)c1[N+](=O)[O-]	-2%	-24%	-5%	7	23µM*
SMILES	HT1080NT lethal	TDP1 cell CPT	HT1080 IDH1KD tx	IL1B secr inh	TDP1 cell noCPT
CNC(=O)NC(=O)C(NC1CCCc2ccccc21)c1ccccc1 (centres undefined)	-10%	-21%	-7%	20	-3%
Cn1c(=O)c2cc(NC(=O)CCc3ccccc3)ccc2n1Cc1cccc(C(F)(F)F)c1	5%	16µM*	-2%	9	13µM*
OC[C@H]1O[C@@H](n2cnc3c2NC=NC[C@H]3O)C[C@@H]1O	nt	-13%	nt	nt	-17%
CC(C)CNC(=O)COC(=O)c1n[nH]c2ccccc12	19%	5%	24%	15	-2%
CCOC(=O)Cn1ccc(-c2ccccc2)c(C#N)c1=O	0%	-1%	2%	-22	3%
Cc1ccc2c(=O)n3c(nc2c1)C(CC(C)C)NC(=O)c1cccnc1-3 (centres undefined)	-2%	-4%	-2%	-12	?
COc1ccccc1NC(=O)CSC1=Nc2ccccc2C2=NC(CCC(=O)NCc3ccco3)C(=O)N12 (centres undefined)	nt	15µM*	nt	nt	16µM*
CC1(C)C2CCC1(C)C(OCC[N+](C)(C)CC(=O)OC1CCCCC1)C2 (centres undefined)	?	1.2µM*	?	15	0.65µM*
CCCCN1CC(COCc2ccccc2)Oc2cccc(OCc3ccc(OC)cc3)c2S1(=O)=O (centres undefined)	5%	5.8µM*	8%	15	4.1µM*
COc1ccc(-n2c3c(cc(C(=O)NCC(=O)c4ccccc4)c2=O)C(=O)CC(C)(C)C3)cc1	-1%	-15%	1%	i	-20%
COc1cccc(-n2nnnc2SCC(=O)Nc2ccc(C(C)=O)cc2)c1	9%	26µM*	15%	24	23µM*
c1ccc(-c2nnc(-c3ccccn3)s2)nc1	-4%	-23%	-6%	-10	?
COc1ccc(-c2nc3cnc(Nc4ccccc4)nc3n(CCC#N)c2=O)cc1	nt	1%	nt	nt	2%
NC(CSCC(=O)O)C(=O)O (centres undefined)	nt	-8%	nt	nt	-3%
CCN(CC)S(=O)(=O)c1cccc(NC(=O)CN(C)Cc2cccc(OC)c2)c1	-8%	?	-20%	29	23µM*
CCCCC(CC)CNC(=O)c1ccc2c(=O)n(Cc3ccc(OC)cc3)c(=O)[nH]c2c1 (centres undefined)	nt	21µM*	nt	nt	?
O=C(CN1CCN(S(=O)(=O)c2ccc(Br)cc2)CC1)N/N=C/c1ccc(Cl)c([N+](=O)[O-])c1	?	?	?	-90*	18µM*
Clc1ccc(C(c2nnnn2C2CCCC2)N2CCN(Cc3ccncc3)CC2)cc1 (centres undefined)	-10%	?	-14%	-19	?
COc1ccc(-c2cc(C(=O)N/N=C/c3cccnc3)c3cc(C)cc(C)c3n2)cc1	?	18µM*	?	i	8.2µM*
COc1cccc(C(=O)CN(C(=O)c2ccc(Cl)c(Cl)c2)N2C(=O)C3CCCCC3C2=O)c1 (centres undefined)	9%	-21%	26%	9	3%

Screening data (PubChem BioAssay)
